For 31 compounds, Potency results are on record in PubChem BioAssay (NCATS).

Values joined by “and” are separate entries in the source; they are usually repeats but may differ in a detail not shown here. Equal entries are not always repeated. Inconclusive results are not listed. Active and inactive are the calls of the source. Unless noted, the call rests on the fitted dose curve; in most records, active means well fitted curve in the direction sought with a large enough effect; inconclusive means small, poorly fitted or top-dose-only effect, or another doubt; inactive means no such curve, though single readings can be large; an effect the other way counts as inactive or inconclusive.

The target in assay [1] is Calcium and integrin-binding protein 1 (Homo sapiens) (UniProt Q99828). Nature of the assay: Primary qHTS for Identification of Calcium Integrin Binding Protein 1 (CIB1) Competitor (AID 1508620).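 Further: GST tagged CIB1 binding a fluorescein labelled alphaIIb integrin peptide tracer; top concentration of the series differs between compounds.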 The conditions noted are these: CIB1-GST / FITC-alphaIIb peptide fluorescence polarization; series mostly up to 114 µM. Put shortly:
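Fluorescence polarization competition: CIB1-GST (1 uM final) preincubated with compound 15 min at room temperature, then FITC-labeled alphaIIb peptide (100 nM final) added for another 15 min. Polarization read at Ex 480/Em 540.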
On the technique in general: qHTS replaces the single test concentration by a dilution series.

Assay [2] has as its target Cytochrome P450 2C9 (Homo sapiens) (UniProt P11712). Nature of the assay: Cytochrome P450 family 2 subfamily C member 9 (CYP2C9) small molecule antagonists: luciferase biochemical (cell-free) qHTS assay (AID 1645842; active means well fitted curve in the direction sought with a large enough effect in the repeat runs; an effect the other way counts as inactive or inconclusive; further: nearly all actives have a fitted effect of over 55% in size; further: potency means the concentration at half of the fitted maximal effect). As to conditions: P450-Glo CYP2C9 enzyme assay, luciferin luminescence; series mostly up to 57.4 µM. A digest of the protocol: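 Luminescence, after 20 min with luciferin detection reagent, reflected CYP2C9 turnover during a 1 h NADPH-driven reaction at 37C. Enzyme-substrate mix contained 0.4% bovine serum albumin and was preincubated with compound 10 min at room temperature.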

The target of assay [3] is N-terminal Xaa-Pro-Lys N-methyltransferase 1 (Homo sapiens) (UniProt Q9BV86). As to the kind of experiment: Confirmatory qHTS for Inhibitors of N-terminal methyltransferase 1 (NTMT1): MTaseGlo Assay (AID 1645874). Further: potency means the concentration at half of the fitted maximal effect; nearly all actives have a fitted effect of over 65% in size. As to conditions: NTMT1 enzyme, MTase-Glo SAH luminescence; series mostly up to 100 µM. Put shortly: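 Compounds are incubated with 125 nM NTMT1 and 100 uM SAM for 15 min before the SPKRIA peptide (1 uM) starts a 30 min room-temperature methylation. SAH is measured by coupled luciferase luminescence and curves fitted to a Hill equation.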
Chain of N-terminal Xaa-Pro-Lys N-methyltransferase 1 (Homo sapiens) (Q9BV86 whole entry, looked up): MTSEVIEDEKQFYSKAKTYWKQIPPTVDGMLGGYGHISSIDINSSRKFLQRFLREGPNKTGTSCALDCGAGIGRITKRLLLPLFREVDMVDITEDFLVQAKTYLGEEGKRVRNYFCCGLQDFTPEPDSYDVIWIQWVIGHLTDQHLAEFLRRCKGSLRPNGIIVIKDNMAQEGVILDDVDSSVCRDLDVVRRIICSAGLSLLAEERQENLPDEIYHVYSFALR

A short description of assay [4]: Primary qHTS for inhibitors of nuclear receptor binding SET domain protein 2 (NSD2) in an isogenic RCH-ACV NSD2 p.E1099K mutant (9B) (AID 1645876). Further: nearly all actives have a fitted effect of over 70% in size. Further: potency means the concentration at half of the fitted maximal effect. As to conditions: RCH-ACV (leukaemia line) NSD2 E1099K (9B) viability, CellTiter-Glo, 72 h; series mostly up to 44.9 µM.
Assay [5] deals with Cytochrome P450 2D6 (Homo sapiens) (UniProt P10635). As to the kind of experiment: Cytochrome P450 family 2 subfamily D member 6 (CYP2D6) small molecule antagonists: luciferase biochemical (cell-free) qHTS assay (AID 1645840; active means well fitted curve in the direction sought with a large enough effect in the repeat runs; an effect the other way counts as inactive or inconclusive; further: nearly all actives have a fitted effect of over 55% in size; further: potency means the concentration at half of the fitted maximal effect). As to conditions: P450-Glo CYP2D6 enzyme, luciferin luminescence, 1 h; series mostly up to 57.4 µM. A digest of the protocol: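 P450-Glo luminescent screen: recombinant CYP2D6 enzyme–proluciferin substrate mix preincubated with compound 10 min at room temperature, then NADPH regeneration added for 1 h at room temperature. Detection reagent added for 20 min; luciferin light read as relative luminescence units.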
Chain of Cytochrome P450 2D6 (Homo sapiens) (P10635 whole entry, looked up): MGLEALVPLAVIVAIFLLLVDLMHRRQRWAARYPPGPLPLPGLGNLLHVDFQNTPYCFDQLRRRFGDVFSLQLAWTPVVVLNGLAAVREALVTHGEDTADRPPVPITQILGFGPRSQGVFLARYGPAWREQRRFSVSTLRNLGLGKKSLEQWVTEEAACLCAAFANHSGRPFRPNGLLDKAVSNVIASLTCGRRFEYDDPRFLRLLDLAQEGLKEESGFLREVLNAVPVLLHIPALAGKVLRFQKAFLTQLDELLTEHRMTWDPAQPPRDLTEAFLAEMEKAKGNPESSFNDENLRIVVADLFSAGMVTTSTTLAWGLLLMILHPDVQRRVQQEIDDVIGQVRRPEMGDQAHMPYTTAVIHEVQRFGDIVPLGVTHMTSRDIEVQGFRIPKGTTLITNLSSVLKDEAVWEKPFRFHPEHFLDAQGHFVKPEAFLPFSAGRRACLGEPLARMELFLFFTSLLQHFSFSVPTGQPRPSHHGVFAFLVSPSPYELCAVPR

Assay [6] deals with Cytochrome P450 3A4 (Homo sapiens) (UniProt P08684). Nature of the assay: Cytochrome P450 family 3 subfamily A member 4 (CYP3A4) small molecule antagonists: luciferase qHTS assay (AID 1645841; active means well fitted curve in the direction sought with a large enough effect in the repeat runs; an effect the other way counts as inactive or inconclusive; further: nearly all actives have a fitted effect of over 45% in size; further: potency means the concentration at half of the fitted maximal effect). The conditions noted are these: P450-Glo CYP3A4 enzyme assay, luciferin luminescence; series mostly up to 57.4 µM. A digest of the protocol: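 P450-Glo CYP3A4 enzyme with proluciferin substrate was preincubated with DMSO-dissolved compounds for 10 min at room temperature. NADPH regeneration solution started a 1 h reaction. Detection reagent stopped it, and luminescence was read after 20 min.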
Chain of Cytochrome P450 3A4 (Homo sapiens) (P08684 whole entry, looked up): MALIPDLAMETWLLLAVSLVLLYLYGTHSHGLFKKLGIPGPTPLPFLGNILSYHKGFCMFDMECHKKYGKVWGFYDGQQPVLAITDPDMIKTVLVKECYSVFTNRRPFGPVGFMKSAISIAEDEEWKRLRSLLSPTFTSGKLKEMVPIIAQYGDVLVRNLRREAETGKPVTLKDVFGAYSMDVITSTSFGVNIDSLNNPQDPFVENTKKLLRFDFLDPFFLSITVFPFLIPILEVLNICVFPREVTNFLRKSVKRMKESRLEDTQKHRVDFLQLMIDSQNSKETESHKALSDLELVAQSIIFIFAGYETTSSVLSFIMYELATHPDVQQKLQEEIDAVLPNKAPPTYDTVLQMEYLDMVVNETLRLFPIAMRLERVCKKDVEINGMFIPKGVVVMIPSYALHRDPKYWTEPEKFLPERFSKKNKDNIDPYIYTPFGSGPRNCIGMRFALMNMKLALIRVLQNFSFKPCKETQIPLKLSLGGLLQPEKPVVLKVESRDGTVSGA

Chain of Cytochrome P450 2C9 (Homo sapiens) (P11712 whole entry, looked up): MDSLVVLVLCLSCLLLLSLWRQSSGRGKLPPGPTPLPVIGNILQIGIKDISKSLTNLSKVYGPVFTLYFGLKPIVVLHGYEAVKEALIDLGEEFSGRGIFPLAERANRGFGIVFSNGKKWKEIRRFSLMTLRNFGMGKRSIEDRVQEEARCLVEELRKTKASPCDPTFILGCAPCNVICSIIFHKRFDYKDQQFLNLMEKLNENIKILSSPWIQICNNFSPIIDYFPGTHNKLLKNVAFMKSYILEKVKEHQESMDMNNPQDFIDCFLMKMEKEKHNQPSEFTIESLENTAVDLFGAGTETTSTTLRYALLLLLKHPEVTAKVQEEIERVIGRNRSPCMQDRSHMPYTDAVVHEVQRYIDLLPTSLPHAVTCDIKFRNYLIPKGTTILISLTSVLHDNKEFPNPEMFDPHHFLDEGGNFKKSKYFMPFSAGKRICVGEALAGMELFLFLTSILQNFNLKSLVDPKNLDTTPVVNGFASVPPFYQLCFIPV
Chain of Calcium and integrin-binding protein 1 (Homo sapiens) (Q99828 whole entry, looked up): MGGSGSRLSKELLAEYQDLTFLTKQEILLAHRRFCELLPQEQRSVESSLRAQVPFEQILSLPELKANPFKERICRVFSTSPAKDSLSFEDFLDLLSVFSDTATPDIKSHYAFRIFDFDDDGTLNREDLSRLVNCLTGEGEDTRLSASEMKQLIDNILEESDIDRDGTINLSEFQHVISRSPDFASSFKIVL

`O=C(Nc1ccc(Cl)cc1F)c1ccccc1O`: the Potency result in assay [1] was “inactive”. The Potency in assay [2] was 9.52 µM (active).

On to `CCOc1cc2ncc(C#N)c(Nc3ccc(F)c(Cl)c3)c2cc1NC(=O)/C=C/CN(C)C`, for which the Potency result in assay [1] is “inactive”. Moreover, the Potency in assay [2] is 3.79 µM (active); in assay [3] it was 1.2 µM (active); in assay [4], 459 nM (active) and 742 nM (active).

As to `O=C(NCC(O)CO)c1ccncc1Nc1ccc(I)cc1F` (configuration not stated), in assay [1], the Potency result was “inactive”. Also, the Potency in assay [2] was 16.9 µM (active).

On to `Cc1ccc(-c2c(C(=O)CF)n(CCCO)c3ncnc(N)c23)cc1`, for which the Potency result in assay [1] was “inactive”. Also, the Potency in assay [2] was 21.3 µM (active).

Take `COc1cc(OC)cc(C(=O)Nc2ccc(Cl)c(-c3nc4ccc(N(C)C)cc4[nH]3)c2)c1`: the Potency entry in assay [1] was “inactive”. For the same compound, the Potency in assay [2] is 1.69 µM (active).

For `O=C(c1cc2c(cc1F)OC(c1ccc(F)cc1)(c1ccc(Cl)cc1Cl)O2)N1CCOCC1` (configuration not stated), the Potency result in assay [1] was “inactive”. In assay [2], the Potency was 10.7 µM (active).

In the case of `O=C(O)[C@H](Cc1ccc(Nc2nccc3ccncc23)cc1)NC1=C(Br)C(=O)C12CCCCC2`, the Potency entry in assay [1], in assay [5] and in assay [4] was “inactive” throughout.

In the case of `O=S(=O)(c1ccccc1)c1cnc2c(N3CCNCC3)cccc2c1`, the Potency result in assay [1] is “inactive”. Besides, in assay [2], the Potency was 0.338 µM (active).

For the compound `O=C1CSc2ccccc2N1Cc1cccc(C(F)(F)F)c1`, the Potency entry in assay [1] and in assay [2] was “inactive” each time.

As to `CCN1CCN(Cc2ccc(NC(=O)c3ccc(C)c(/C=C/c4cnc5[nH]ccc5c4OC)c3)cc2C(F)(F)F)CC1`, the Potency result in assay [1] was “inactive”. The Potency in assay [2] was 12 µM (active); in assay [4], 129 nM (active) and 1.05 µM (active).

Take `Cc1noc(-c2ccc(-c3ccc(CC(=O)O)cc3)cc2)c1NC(=O)O[C@H](C)c1ccccc1`: the Potency result in assay [1] was “inactive”. In addition, in assay [2], the Potency was 13.5 µM (active).

In the case of `CNC(=O)c1cc(Oc2ccc3nc(N[C@@H]4CCCC[C@H]4O)sc3c2)ccn1`, the Potency entry in assay [1] is “inactive”. In addition, the Potency in assay [2] is 8.49 µM (active).

With `CC1COC(Nc2ccc3ncnc(Nc4ccc(OCc5nccs5)c(Cl)c4)c3c2)=N1` (configuration not stated), the Potency result in assay [1] is “inactive”. The Potency was 10.7 µM (active) in assay [5] and 16.3 µM (active) in assay [4].

`O=c1[nH]ccc2cc(OC3CCNCC3)ccc12`: the Potency entry in assay [1] and in assay [2] was “inactive” in each case.

For `Cc1ccc(NC(=O)c2ccc(CN3CC[C@H](N(C)C)C3)c(C(F)(F)F)c2)cc1Nc1nccc(-c2cncnc2)n1`, the Potency entry in assay [1] is “inactive”. Besides, the Potency in assay [6] is 1.69 µM (active); in assay [4] it was 8.11 µM (active).

As for `O=C(CN1C(=O)C2(CCCC2)NCC1c1cc(F)cc(F)c1)Nc1ccc2c(c1)CC1(C2)C(=O)Nc2ncccc21` (configuration not stated), the Potency result in assay [1], in assay [5] and in assay [4] was “inactive” throughout.

As to `Nc1nc(-n2cc(C(=O)O)c(=O)c3cc(F)c(N4CC(O)C4)c(Cl)c32)c(F)cc1F`, the Potency result in assay [1], in assay [5] and in assay [4] was “inactive” in each case.

As to `COc1cc(O)c([C@@H](CC(=O)N2CC(C)CC(C)C2)c2ccc3c(c2)OCO3)c(OC)c1` (some centres not stated), the Potency entry in assay [1] is “inactive”. Also, the Potency in assay [2] is 1.34 µM (active).

As for `C[C@H](Oc1ccc(S(C)(=O)=O)cc1C(=O)N1CCN(c2ncc(C(F)(F)F)cc2F)CC1)C(F)(F)F`, the Potency entry in assay [1] was “inactive”. For the same compound, in assay [2], the Potency was 6.74 µM (active).

Take `Cc1noc(=O)c2ccc(NC(=O)C(O)(CC(C)(C)c3cccc4c3OCC4)C(F)(F)F)cc12` (configuration not stated): the Potency result in assay [1] and in assay [2] was “inactive” throughout.

`COc1ccc(N2CCOCC2)c2sc(NC(=O)N3CCC(C)(O)CC3)nc12`: the Potency entry in assay [1] and in assay [4] was “inactive” in each case. For the same compound, the Potency in assay [5] was 16.9 µM (active).

Consider `O=C(NCc1ccc(F)cc1)C(=O)c1c[nH]c2ccccc12`, for which the Potency result in assay [1] was “inactive”. In addition, the Potency in assay [2] is 1.9 µM (active).

For `CCCCNc1ccc(-c2ccc(CN3CCOCC3)cn2)c(NC2CCC(O)CC2)c1` (configuration not stated), the Potency entry in assay [1] and in assay [6] was “inactive” in each case.

With `CC[C@@H](N)CNc1ccnc(-c2cc(-c3cnn(C)c3)ccc2O)n1`, the Potency entry in assay [1] was “inactive”. The Potency in assay [2] is 13.5 µM (active); in assay [4], 1.29 µM (active).

Take `O=C(C(c1ccccc1)c1ccccc1)N1CCN(CC(O)COc2cccc3ncccc23)CC1` (configuration not stated): in assay [1], the Potency entry is “inactive”. Also, the Potency in assay [2] was 12 µM (active).

With `NC(=O)c1cccc2cn(-c3ccc(C4CCCNC4)cc3)nc12` (configuration not stated), the Potency result in assay [1] and in assay [5] was “inactive” throughout. Also, in assay [4], the Potency was 3.25 µM (active).

In the case of `CC(=O)N1CCN(Cc2ccc([C@H](C)Nc3nccc(N4C(=O)OC[C@@H]4C(C)C)n3)cc2)CC1`, the Potency result in assay [1] and in assay [4] was “inactive” each time. Besides, the Potency in assay [2] was 23.9 µM (active).

With `NC(=O)c1cnc(NCCc2ccc(O)c(Cl)c2)nc1NCc1ccccc1`, the Potency result in assay [1] was “inactive”. The results for the Potency in assay [5] and in assay [4] were 15.1 µM (active) and 1.29 µM (active), respectively.

`C=CC(=O)Nc1cc(Nc2ncc(Cl)c(-c3c[nH]c4ccccc34)n2)c(OC)cc1N(C)CCN(C)C`: the Potency entry in assay [1] is “inactive”. Besides, in assay [2], the Potency was 9.52 µM (active).

As to `CCCC(=O)C1CCN(c2ncnc3c2CN(C(=O)c2ccc(-c4ccccc4)cc2)CC3)CC1`, in assay [1], the Potency entry was “inactive”. The Potency in assay [2] was 3.01 µM (active).

As for `CS(=O)(=O)N1CCC(NC(=O)c2[nH]ncc2NC(=O)c2c(Cl)cccc2Cl)CC1`, the Potency entry in assay [1] and in assay [6] was “inactive” each time. In addition, the Potency in assay [2] was 21.3 µM (active); in assay [4], 0.525 µM (active).
